Bioassay records as filed in PubChem BioAssay.
Pf Dd2 inh – P. falciparum Dd2 growth inhibitors, primary screen, SYBR Green fluorescence, single dose replicates. 72 h; hits give low values. activity change, % at 10 µM. 94,000 tested, 2.3% active; in the data active = activity change below about -80%; inconclusive = no clear call, values can overlap the other calls
C diff growth – C. difficile growth inhibitors, primary screen, HTS; Clostridium difficile clinical isolate growth, OD600, 24 h; hits give low values; growth activity, negative = inhibition, % at 16 µg/mL (by protocol); 86,000 tested, 0.25% active;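 active = mean growth activity at or below -80% and every replicate also at or below -80%; inconclusive = mean at or below -80% but some replicate above -80%; inactive = mean growth activity above -80%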;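 also: 0% = DMSO wells and -100% = levofloxacin 16 µg/mL wells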
T cruzi growth-1 – T. cruzi intracellular proliferation inhibitors, primary screen, cell-based, beta-gal Tulahuen parasites, NIH3T3 host, luminescence; 77,000 tested, 5.9% active; T. cruzi beta-gal in NIH3T3, GalScreen luminescence, 90 h; inhibition, % at 8.34 µM;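 active = mean inhibition above about 93%, with at least 55% of replicates each passing it, limit read from the data, passing the limit was not always enough; inconclusive = only one of those two conditions holds; inactive = neither condition holds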
T cruzi growth-2 – T. cruzi intracellular proliferation inhibitors, confirmation, cell-based, NIH3T3 host, beta-gal parasite, luminescence, cherry-pick | shares compounds with T cruzi growth-1 | T. cruzi beta-gal in NIH3T3, GalScreen luminescence, 90 h | 5,600 tested, 72% active | inhibition, % at 8.35 µM;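 active = mean replicate inhibition above about 95% and at least 55% of replicates individually reaching it, limit read from the data; inconclusive = only one of the two criteria is met; inactive = neither criterion is met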
T cruzi growth-3 – inhibitors of intracellular T. cruzi replication, confirmation, NIH3T3 host cells, beta-gal parasites, cherry-pick, set 2; shares compounds with T cruzi growth-1; T. cruzi beta-gal in NIH3T3, GalScreen luminescence, 90 h; inhibition, % at 2.09 µM; 5,600 tested, 21% active; AID 651740, 2012;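 active = mean inhibition above about 95%, with at least 55% of replicates also reaching it, limit read from the data; inconclusive = meets just one of the two conditions; inactive = meets neither condition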;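 also: plate controls were neutral control median for no effect and positive control median for full effect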
NIH3T3 tox – cytotoxicity in mouse NIH/3T3 fibroblasts, confirmation, cytotoxicity control for T. cruzi proliferation inhibitor project, cell-based, cherry-pick, single point; NIH/3T3 viability, CellTiter-Glo ATP luminescence, 90 h; 5,600 tested, 14% active; AID 651742, 2012; cytotoxicity (signal decrease), % at 8.35 µM; shares compounds with T cruzi growth-1;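 active = mean signal decrease across replicates above about 35% based on untreated-well scatter, with enough replicates individually passing, limit read from the data; inconclusive = no rule stated though some were filed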;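 also: 0% = median of neutral control wells and 100% = median of positive control wells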
3T3 cytotox 2 – NIH/3T3 fibroblast cytotoxicity, confirmation, cytotoxicity control, cell-based, cherry-pick, single point, set 2; shares compounds with T cruzi growth-1; 5,600 tested, 56% active; inhibition, % at 24.9 µM; AID 651744, 2012; NIH/3T3 viability, CellTiter-Glo ATP luminescence, 90 h;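 active = mean loss of cell viability signal at or above a set limit, and enough replicates individually reaching it; inconclusive = meets only the mean limit or only the replicate share; inactive = meets neither condition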;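 also: 0% = median of neutral control wells and 100% = median of positive control wells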
* = called active by the depositor. Hits are enriched below; roughly 6.8% of the tested compounds scored in any of these assays.

What do the screens show for `Cc1ccc(S(=O)(=O)N(C)C[C@H]2OCCCC[C@@H](C)Oc3ccc(NS(=O)(=O)c4ccccc4)cc3C(=O)N([C@@H](C)CO)C[C@H]2C)cc1`?
Pf Dd2 inh: -48; C diff growth: 12; T cruzi growth-1: inconclusive; T cruzi growth-2: 109*; T cruzi growth-3: 74; NIH3T3 tox: -6; 3T3 cytotox 2: -2

Results for Cc1ccc(S(=O)(=O)N(C)C[C@H]2Oc3ccc(NS(=O)(=O)c4cccs4)cc3C(=O)N([C@@H](C)CO)C[C@H]2C)cc1 ?
Pf Dd2 inh: 23; C diff growth: -8; T cruzi growth-1: 30

Results for O=C(c1cccc(F)c1)N1CCCCN2[C@H](C1)[C@H](c1ccc(/C=C/c3ccccc3)cc1)[C@@H]2CO ?
Pf Dd2 inh: 23; C diff growth: 9; T cruzi growth-1: 110*; T cruzi growth-2: inconclusive; T cruzi growth-3: 13; NIH3T3 tox: 7; 3T3 cytotox 2: 103*

Results for CCCNC(=O)C[C@@H]1C[C@H]2c3cc(NC(=O)Nc4ccc(F)cc4)ccc3O[C@H]2[C@@H](CO)O1 ?
Pf Dd2 inh: 17; C diff growth: 0; T cruzi growth-1: 28

What do the screens show for `Cc1ccc(S(=O)(=O)Nc2ccc3c(c2)C(=O)N([C@@H](C)CO)C[C@@H](C)[C@H](CN(C)S(=O)(=O)c2ccccc2)OCCCC[C@H](C)O3)cc1`?
Pf Dd2 inh: -27; C diff growth: 1; T cruzi growth-1: 57

Results for C[C@H](CO)N1C[C@H](C)[C@H](CN(C)C(=O)Nc2cccc3ccccc23)OCCCC[C@H](C)Oc2ccc(N(C)C)cc2C1=O ?
Pf Dd2 inh: -59; C diff growth: -12; T cruzi growth-1: 59

How did CCCNC(=O)N1C[C@@H](O)COC[C@@H]2O[C@H](CC(=O)NCc3ccc(Cl)c(Cl)c3)CC[C@H]21 do in these assays?
Pf Dd2 inh: 27; C diff growth: -3; T cruzi growth-1: 10

What do the screens show for `N#C[C@H]1[C@H](c2ccc(C3=CCCCC3)cc2)[C@@H](CO)N1C(=O)NC1CCCCC1`?
Pf Dd2 inh: -20; C diff growth: -12; T cruzi growth-1: 104*; T cruzi growth-2: 104*; T cruzi growth-3: 80; NIH3T3 tox: -2; 3T3 cytotox 2: 77*

How did C[C@@H]1CCCCO[C@@H](CN(C)S(=O)(=O)c2ccccc2)[C@H](C)CN([C@H](C)CO)C(=O)c2cc(NC(=O)Nc3ccc(F)cc3)ccc2O1 do in these assays?
Pf Dd2 inh: -75; C diff growth: -1; T cruzi growth-1: 99*; T cruzi growth-2: 108*; T cruzi growth-3: 88; NIH3T3 tox: 20; 3T3 cytotox 2: 11

Results for O=C(C1CCOCC1)N1CC[C@@H]2[C@@H](CO)Nc3ccc(-c4ccc(F)cc4)cc3[C@@H]21 ?
Pf Dd2 inh: 32; C diff growth: -7; T cruzi growth-1: 105*; T cruzi growth-2: 99*; T cruzi growth-3: 60; NIH3T3 tox: -13; 3T3 cytotox 2: 14

Results for O=C(NC1CCCCC1)N1CC(=O)N2[C@H](CO)[C@@H](c3ccc(-c4ccccc4)cc3)[C@H]2C1 ?
Pf Dd2 inh: 6; C diff growth: -14

Results for Cc1ccc(-c2ccc([C@@H]3[C@@H](CO)N4CCCCN(C(=O)Nc5ccccc5)C[C@@H]34)cc2)cc1 ?
Pf Dd2 inh: -14; C diff growth: 50; T cruzi growth-1: 110*; T cruzi growth-2: 106*; T cruzi growth-3: 72; NIH3T3 tox: 26; 3T3 cytotox 2: 104*

Results for C[C@@H]1CCCCO[C@@H](CN(C)Cc2ccc(Cl)c(Cl)c2)[C@@H](C)CN([C@H](C)CO)C(=O)c2cc(NC(=O)Nc3ccc4c(c3)OCO4)ccc2O1 ?
Pf Dd2 inh: 39; C diff growth: -3; T cruzi growth-1: 104*; T cruzi growth-2: 104*; T cruzi growth-3: 69; NIH3T3 tox: 8; 3T3 cytotox 2: -8

What do the screens show for `CC(C)CC#Cc1ccc2c(c1)O[C@H](CN(C)Cc1cncnc1)[C@H](C)CN([C@@H](C)CO)S2(=O)=O`?
Pf Dd2 inh: -3; C diff growth: -7; T cruzi growth-1: 50
